Source: PubChem BioAssay (NCI)
Compounds without any hit were thinned out: in the full panel of roughly 83,000, 20% have a hit.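 Each cell line was grown in a 96-well plate and treated with one concentration of compound for 48 hours. Values below 10 were considered active.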 The source made the active and inactive calls.

Key:
Assay in all cases: NCI-60 one-dose screen, 48 h (100 = growth as untreated, 0 = no growth, -100 = all killed)
Settings in all cases: 10 µM unless noted
NCI-H23 lung = tested on: NCI-H23 lung
NCI-H226 lung = tested on: NCI-H226 lung
NCI-H322M lung = tested on: NCI-H322M lung
HOP-62 NSCLC = tested on: HOP-62 NSCLC
NCI-H460 lung = tested on: NCI-H460 lung
HOP-92 NSCLC = tested on: HOP-92 NSCLC
NCI-H522 lung = tested on: NCI-H522 lung
A549/ATCC NSCLC = tested on: A549/ATCC NSCLC
786-0 renal = tested on: 786-0 renal
COLO 205 colon = tested on: COLO 205 colon
DU-145 prostate = tested on: DU-145 prostate
K-562 leukemia = tested on: K-562 leukemia
MDA-MB-231 breast = tested on: MDA-MB-231 breast
RXF 393 renal = tested on: RXF 393 renal
SF-268 CNS = tested on: SF-268 CNS
SF-295 CNS = tested on: SF-295 CNS
SF-539 CNS = tested on: SF-539 CNS
UACC-257 melanoma = tested on: UACC-257 melanoma
M14 melanoma = tested on: M14 melanoma
MALME-3M melanoma = tested on: MALME-3M melanoma

Measured: growth

O=C(O)c1cccc2c1Cc1cc([N+](=O)[O-])ccc1-2
inactive: NCI-H23 lung 103% | NCI-H226 lung 100% | NCI-H322M lung 109% | HOP-62 NSCLC 105% | NCI-H460 lung 110% | HOP-92 NSCLC 82% | NCI-H522 lung 103% | A549/ATCC NSCLC 107% | 786-0 renal 108% | COLO 205 colon 107% | DU-145 prostate 109% | K-562 leukemia 108% | MDA-MB-231 breast 102% | RXF 393 renal 118% | SF-268 CNS 104% | SF-295 CNS 115% | SF-539 CNS 93% | UACC-257 melanoma 109% | M14 melanoma 110%

O=[N+]([O-])c1cccc(/C=N\Nc2ccccc2)c1
inactive: NCI-H23 lung 88.5% | NCI-H226 lung 70.1% | NCI-H322M lung 81.1% | HOP-62 NSCLC 84% | NCI-H460 lung 77.1% | HOP-92 NSCLC 66% | NCI-H522 lung 54.9% | A549/ATCC NSCLC 67.4% | 786-0 renal 74.4% | COLO 205 colon 85.4% | DU-145 prostate 80.2% | K-562 leukemia 16.6% | MDA-MB-231 breast 55.7% | RXF 393 renal 101% | SF-268 CNS 62.5% | SF-295 CNS 49.2% | SF-539 CNS 96.7% | UACC-257 melanoma 95.3% | M14 melanoma 33.7%

OCC12CCCC(CO)(COC1)C2O (stereo not drawn)
inactive: NCI-H23 lung 97% | NCI-H226 lung 99.8% | NCI-H322M lung 115% | HOP-62 NSCLC 106% | NCI-H460 lung 100% | HOP-92 NSCLC 30.9% | NCI-H522 lung 111% | A549/ATCC NSCLC 101% | 786-0 renal 112% | COLO 205 colon 107% | DU-145 prostate 127% | K-562 leukemia 120% | MALME-3M melanoma 114% | MDA-MB-231 breast 94.3% | RXF 393 renal 121% | SF-268 CNS 113% | SF-539 CNS 105% | UACC-257 melanoma 100% | M14 melanoma 97.6%

CC(C)=CCC/C(C)=C/CC/C(C)=C/CC/C(C)=C/CSC[C@H](NC(=O)CCCCCN1CCN(C)CC1)C(=O)NC1CCCCC1
inactive: NCI-H23 lung 73% | NCI-H226 lung 95.8% | NCI-H322M lung 89.8% | HOP-62 NSCLC 85.6% | HOP-92 NSCLC 76.4% | NCI-H522 lung 85% | A549/ATCC NSCLC 71.7% | 786-0 renal 83.7% | DU-145 prostate 64.3% | MALME-3M melanoma 71.2% | RXF 393 renal 75.1% | SF-268 CNS 84.8% | SF-539 CNS 85.7% | UACC-257 melanoma 105% | M14 melanoma 35.1%
active: NCI-H460 lung -7.73% | COLO 205 colon 8.86% | K-562 leukemia -27.2% | MDA-MB-231 breast -81.3%

O=C(N/N=C\c1ccccc1O)C1CC1
inactive: NCI-H23 lung 116% | NCI-H226 lung 104% | NCI-H322M lung 88.8% | HOP-62 NSCLC 105% | NCI-H460 lung 115% | HOP-92 NSCLC 90.8% | NCI-H522 lung 98.1% | A549/ATCC NSCLC 102% | 786-0 renal 105% | COLO 205 colon 109% | DU-145 prostate 108% | K-562 leukemia 113% | MDA-MB-231 breast 103% | RXF 393 renal 112% | SF-268 CNS 98.7% | SF-295 CNS 110% | SF-539 CNS 110% | UACC-257 melanoma 94.7% | M14 melanoma 109%

Cc1ccc(-c2nc3ccc(Cl)cc3c(=O)n2N2C(=O)CSC2c2ccccc2Cl)cc1 (stereo not drawn)
active: HOP-62 NSCLC 2.48% | HOP-92 NSCLC -4.8%
inactive: NCI-H23 lung 91.1% | NCI-H226 lung 86.6% | NCI-H322M lung 86.7% | NCI-H460 lung 48.5% | NCI-H522 lung 76.9% | A549/ATCC NSCLC 13.2% | 786-0 renal 70% | COLO 205 colon 66.6% | DU-145 prostate 73.1% | K-562 leukemia 93.4% | MALME-3M melanoma 65.8% | MDA-MB-231 breast 59.9% | RXF 393 renal 98.5% | SF-268 CNS 60.4% | SF-539 CNS 78.8% | M14 melanoma 71.4%

COC(=O)C(N)CSC(c1ccccc1)(c1ccccc1)c1ccccc1 (stereo not drawn)
active: NCI-H322M lung 9.37% | NCI-H460 lung 8.85% | NCI-H522 lung -43.6% | COLO 205 colon 1.18% | DU-145 prostate -24.3% | MDA-MB-231 breast 3.44% | RXF 393 renal 1.07% | SF-539 CNS -11.7% | M14 melanoma -6.93%
inactive: NCI-H23 lung 45.5% | NCI-H226 lung 77.6% | HOP-62 NSCLC 44.6% | HOP-92 NSCLC 55.1% | A549/ATCC NSCLC 31.3% | 786-0 renal 53.7% | MALME-3M melanoma 31.8% | SF-268 CNS 28.4%

COc1ccc2c(c1)c(-c1nc(-c3c[nH]c4ncccc34)cs1)cn2C
inactive: NCI-H23 lung 71.8% | NCI-H226 lung 80.6% | NCI-H322M lung 46.6% | HOP-62 NSCLC 90.4% | NCI-H460 lung 40.1% | HOP-92 NSCLC 60.7% | NCI-H522 lung 77.9% | A549/ATCC NSCLC 81.7% | 786-0 renal 70.1% | COLO 205 colon 83.7% | DU-145 prostate 72.5% | K-562 leukemia 41% | MDA-MB-231 breast 55.3% | RXF 393 renal 57.2% | SF-268 CNS 97% | SF-295 CNS 86% | SF-539 CNS 66.2% | UACC-257 melanoma 85.1% | M14 melanoma 63.7%

CC(=O)O[C@H]1CC[C@@]2(C)[C@@H](CC[C@@H]3[C@@H]2CC(=O)[C@@]2(C)[C@H]3C[C@@H](C3CCCC3=O)[C@@H]2C(C)=O)C1 (stereo partly drawn)
inactive: NCI-H23 lung 107% | NCI-H226 lung 112% | NCI-H322M lung 106% | HOP-62 NSCLC 100% | NCI-H460 lung 111% | HOP-92 NSCLC 93.1% | NCI-H522 lung 82.5% | A549/ATCC NSCLC 101% | 786-0 renal 105% | COLO 205 colon 116% | DU-145 prostate 117% | K-562 leukemia 105% | MDA-MB-231 breast 98.8% | RXF 393 renal 132% | SF-268 CNS 112% | SF-295 CNS 112% | SF-539 CNS 105% | UACC-257 melanoma 109% | M14 melanoma 97.8%
